# Results as given in PubChem BioAssay AID949 (Emory University Molecular Libraries Screening Center, 2007).
# This is one part of the list. Active and inactive are the calls of the source.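 Rule for the calls: active = yeast growth recovered at 30 hours, either rising with dose fitted slope above 0.001 or with average optical density gain above 0.07 (some results past the limit were not filed as active); inactive = growth falling with dose or no effect.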
# Assay: concentration-response growth rescue in JHY4D yeast depleted of SDO1, OD600, diseases with bone marrow failure (AID 949);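 for OD recovery: gain in OD600 from 0 h to 30 h averaged across all seven doses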
# Details: S. cerevisiae JHY4D (SDO1-depleted) growth rescue, OD600, 30 h, efflux-deficient strain, SNQ2 and PDR5 mutated; OD recovery: stronger effect = higher value; dose-response slope: measured here: 30 h OD slope vs dose
SMILES,OD recovery,dose-response slope
CN(C)c1ccc(Nc2c3c4c(cccc4n(C)c2=O)C(=O)c2ccccc2-3)cc1,0.0269 (inactive),-0.000458
Cc1[nH]c2ccccc2c1C(=O)CSCC(=O)O,0.11 (active),-0.000672
CCOc1cccc2c1OC1(CCCCC1)N1N=C(c3cccnc3)CC21 (configuration not stated),0.0606 (inactive),-0.000222
O=S(=O)(/N=C(/Nc1ccccn1)c1ccccc1)c1ccc(Cl)cc1,0.0469 (inactive),0.000638
Cc1oc2nc(SCC(=O)NCc3cccnc3)nc(N)c2c1C,0.0937 (active),0.000887
CC(C)OC(=O)c1c(NC(=O)c2ccco2)sc2c1CCCC2,0.0368 (inactive),0.000949
O=C(COC(=O)/C=C/c1cccc(Cl)c1)NCCc1ccccc1,0.091 (active),-0.000894
COc1cccc(-c2nnc(NC(=O)c3ccc(S(=O)(=O)N(CC(C)C)CC(C)C)cc3)o2)c1,0.0821 (active),-0.000585
O=C(CSc1nc(-c2ccco2)cc(C(F)(F)F)n1)NCc1cccs1,0.072 (active),0.00107
COc1ccc(-c2nnco2)cc1OC,0.0477 (inactive),0.000454
CC(=O)Nc1ccc(S(=O)(=O)NCCc2ccccc2)cc1,0.0591 (inactive),0.00092
COc1ccc(/C(C)=N/NC(=O)CCC(=O)Nc2ccc(Cl)cc2Cl)c(OC)c1,0.11 (active),0.000741
CS(=O)(=O)Nc1ccc(C(=O)N2CCCC2)cc1,0.0956 (active),0.000226
COc1ccc(CNC(=O)c2c(C)cc(=O)oc2C)cc1OC,0.0773 (active),0.000182
COc1cc(OC)nc(S(C)(=O)=O)n1,0.0647 (inactive),0.000101
COc1ccc(OCC(=O)NNC(=O)c2ccc(-c3ccccc3)cc2)cc1,0.0649 (inactive),-0.000252
